HT1080-NT tox – kills 2HG-producing HT-1080-NT fibrosarcoma cells; Potency, µM (series often up to 46.1 µM), for inactives: at the highest dose activity, negative = less viability, hits mostly cytotoxic; actives 1.6% (n = 360,000); HT-1080-NT fibrosarcoma viability, CellTiter-Glo ATP luminescence, 48 h;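 also: NT is the 2HG producing partner of a matched IDH1 knockdown line; potency is read from the fitted curve at half-maximal effect; 0% = DMSO-treated cells and -100% = media-only wells without cells; nearly all actives have a fitted effect of over 55% in size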
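Luminescent CellTiter-Glo readout after 48 hours of compound exposure at 37 degrees C defined viability of HT-1080-NT cells. Activity was normalized to DMSO wells and cell-free media wells; concentration-response curves were fitted and assigned curve classes.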
IL1B secr inh – inflammasome signaling inhibition, IL-1 beta readout | THP-1 LPS/ATP IL-1B secretion, AlphaLISA, 16 h; hits give low values | activity change, % at 57.5 µM | actives 4.7% (n = 360,000) | AID 743279; in the data active = activity change below about -50%; inconclusive = mostly about -30% to -49%
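THP-1 cells pretreated 1 hr with compounds (up to 57.5 uM final), then stimulated with LPS (250 ng/mL final) plus ATP (1.25 mM final); secreted IL-1B measured by AlphaLISA after 16 hr, decreased signal indicating inhibition.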
HT1080 IDH1KD tx – HT-1080 IDH1 knockdown cell toxicity (counter line); AID 686971; HT-1080 IDH1 knockdown viability, ATP luminescence, 48 h; Potency, µM (doses to about 46.1 µM), without a hit: at the top dose activity, negative = toxicity, actives largely listed as cytotoxic; actives 2% (n = 360,000);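 also: potency is read from the fitted curve at half-maximal effect; 0% = DMSO wells and -100% = cell-free medium wells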
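HT-1080-IDH1KD cells (IDH1 knocked down), 750/well in RPMI with 5% FBS, treated with compound 48 h at 37 degrees C. Viability by CellTiter-Glo luminescence, normalised to DMSO and no-cell wells; concentration-response curves classed.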
KB-3-1 tox – kills parental KB-3-1 adenocarcinoma cells | actives 1.4% (n = 400,000) | Potency, µM (doses to about 46.1 µM), usual class: cytotoxic | KB-3-1 viability, CellTiter-Glo ATP luminescence, 72 h | AID 1347075; also: potency is read from the fitted curve at half-maximal effect; nearly all actives have a fitted effect of over 60% in size
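KB-3-1 parental drug-naive adenocarcinoma cells in DMEM/10% FBS, incubated 72 h at 37 C with pin-transferred compounds across a concentration series. Viability by CellTiter-Glo luminescence; concentration-response curves fitted after normalization.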
KB-V1 MDR tox – KB-V1 MDR subline cytotoxicity; KB-V1 MDR cells viability, CellTiter-Glo, 72 h; Potency, µM (series often up to 46.1 µM), actives largely listed as cytotoxic; actives 3.4% (n = 400,000); AID 1347076; also: potency is read from the fitted curve at half-maximal effect; nearly all actives have a fitted effect of over 60% in size
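In this primary screen, KB-V1 cells overexpressing P-gp are incubated with library compounds (lowest to highest concentration) for 72 h at 37 degrees C before a luminescent ATP viability read.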
Active calls of the source: *; i = inactive; ? = inconclusive; . = no result given; ! = not confirmed by another sample; [ ] = dose if it differs, or a comment. In the library only some 8.8% were active in any assay of this set; here they are far more common. Unless noted, calls follow the shape of the dose curve; as a rule, active = well fitted curve in the direction sought with a large enough effect; inconclusive = small, poorly fitted or top-dose-only effect, or another doubt; inactive = no such curve, though single readings can be large; an effect the other way counts as inactive or inconclusive. Unless noted, % is scaled to controls: 0 for no effect and ±100 for the full control effect.

SMILES	HT1080-NT tox	IL1B secr inh	HT1080 IDH1KD tx	KB-3-1 tox	KB-V1 MDR tox
O=C(Nc1cccc(Cl)c1)Nc1ccccc1C(=O)NCc1ccco1	-22%	-53*	?	i	i
Cc1nnc(Sc2cc(NCCCO)c([N+](=O)[O-])c3nonc23)s1	16µM*	-105*	16µM*	i	i
COc1ccccc1-c1nnc(NC(=O)c2ccc3c(c2)OCO3)s1	-20%	0	?	5.8µM*	6.5µM*
COc1ccccc1Cn1c(=S)[nH]c2cc(C(=O)NCCCN3CCOCC3)ccc2c1=O	16µM*	44	?	?	i
O=C1NC[C@H](Cc2ccc(O)cc2)N(C[C@@H]2CCCN2C[C@H](Cc2ccccc2)N2C[C@H](Cc3ccccc3)N(CC3CCCCCC3)C(=O)C2=O)C1=O	?	-17	?	i	i
NC(=O)CCN1CCN(CCOC2Cc3cc(Cl)ccc3Sc3ccccc32)CC1 (configuration not stated)	-12%	-53*	-8%	i	?
Cc1ccc(S(=O)(=O)CCSc2n[nH]c(=O)n2-c2ccccc2)cc1	?	?	-16%	i	i
COCCNc1nc(Nc2ccc(C)cc2C)c2sc(-c3ccccc3)cc2n1	?	-25	?	i	i
CSCCC1NC2(C(=O)Nc3c(C)cc(Cl)cc32)[C@@H]2C(=O)N(C3CCCC3)C(=O)[C@H]12 (some centres not stated)	-1%	-9	-9%	?	4.6µM*
CCn1ccnc1CN(C)Cc1cn(-c2ccc(C)cc2)nc1-c1ccc(F)cc1	-11%	-14	-7%	i	i
Cc1cc(C)n(-c2ccc(C(=O)Nc3ccc(S(=O)(=O)N(C)C)cc3)cc2)n1	-19%	3	-13%	i	?
Cc1ccc(Cl)cc1N1CCN(C(=O)c2ccc(CS(=O)(=O)c3ccc(Br)cc3)o2)CC1	.	.	.	?	i
O=C(NCc1ccccc1)C1=C[C@H](c2csc3ccccc23)C[C@H](OCc2ccc(CO)cc2)O1	?	-52*	-17%	i	i
Cc1cc(NC(=O)NC2(C(F)(F)F)Oc3ccc(Cl)cc3O2)no1 (configuration not stated)	?	44	10µM*	?	18µM*
CCOC1=C2[C@H](c3ccc(CC)cc3)N(S(=O)(=O)c3ccc(C)cc3)C[C@H]2C(C#N)(C#N)C(C#N)(C#N)C1	-4%	-76*	-10%	i	i
CCOC(=O)c1cnc2c(C)cc(C)cc2c1NCCN1CCOCC1	.	.	.	i	i
COC(=O)C1CCN(C(=O)COC(=O)C2CCN(S(=O)(=O)c3c(Cl)cccc3Cl)CC2)CC1	1%	6	1%	i	?
Oc1ccc(C[C@H]2CNCCN2CCC23CC4CC(CC(C4)C2)C3)cc1	16µM*	?	?	?	i
Cc1cc(C)c(C)c(S(=O)(=O)N[C@@H](C)C(=O)OCC(N)=O)c1C	9%	0	4%	i	i
CCN(CC(=O)NCc1cccs1)C(=O)CCCOc1ccc(C(C)(C)C)cc1	-1%	-9	-6%	?	21µM*
C[C@@H]1CN([C@H](C)CO)C(=O)CCCn2nncc2CO[C@H]1CN(C)CC1CC1	20%	1	22%	i	i
COc1ccc(CN(C(=S)Nc2ccccc2)C2CC(=O)N(c3ccccc3)C2=O)cc1 (configuration not stated)	-6%	23	-18%	i	4.6µM*
CN(C)c1ccc(/C=N/NC(=O)COc2ccccc2)cc1	28%	-22	28%	i	?
Cc1ccc(CNC(=O)C(=O)NCC(c2ccco2)S(=O)(=O)c2ccccc2)cc1 (configuration not stated)	.	.	.	i	i
CCc1cccc(CC)c1NC(=O)COC(=O)c1cccc(-c2ccc(OC(C)=O)cc2)c1	1%	2	9%	i	i
COC(=O)c1ccccc1NC(=O)CN1CCC(n2nnc3cc(C(F)(F)F)ccc32)CC1	-3%	13	-2%	?	4.1µM*
CCCC(=O)NC(c1ccco1)c1cc(Cl)c2cccnc2c1O (configuration not stated)	?	72	10µM*	i	?
COc1cccc(OC)c1C(=O)Nc1ccc(-c2nc3ncccc3o2)cc1	.	.	.	i	i

Compound activity (PubChem BioAssay)
